Screening results deposited in PubChem BioAssay by National Center for Advancing Translational Sciences (NCATS).
IL1B secr inh – blocks inflammasome-driven IL-1 beta release; THP-1 LPS/ATP IL-1B secretion, AlphaLISA, 16 h; active compounds read low; activity change, % at 57.5 µM; 360,000 compounds, 4.7% hits; AID 743279; in the data active means activity change below about -50%; inconclusive means mostly about -30% to -49%
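THP-1 cells pretreated 1 hr with compounds (up to 57.5 uM final), then stimulated with LPS (250 ng/mL final) plus ATP (1.25 mM final); secreted IL-1B measured by AlphaLISA after 16 hr, decreased signal indicating inhibition.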
TDP1 cell noCPT – qHTS for Inhibitors of human tyrosyl-DNA phosphodiesterase 1 (TDP1): qHTS in cells in absence of CPT | DT40 Tdp1-/- hTDP1 cells, no CPT, ATP luminescence, 48 h | Potency, µM (titrated, usually from 46.2 µM), most hits filed as inhibitors | 420,000 compounds, 15% hits | AID 686978, 2013; further: nearly all actives have a fitted effect of over 55% in size
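Camptothecin absent (DMSO only). Human TDP1-complemented DT40 knockout cells, 400 cells/well, 37 °C for minimum 48 hr; ATP measured via CellTiter-Glo, 30 min dark incubation, luminescence.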
HT1080NT lethal – kills 2HG-producing HT-1080-NT fibrosarcoma cells. HT-1080-NT fibrosarcoma viability, CellTiter-Glo ATP luminescence, 48 h. Potency, µM (doses to about 46.1 µM), actives largely listed as cytotoxic. 360,000 compounds, 1.6% hits;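 further: NT is the 2HG producing partner of a matched IDH1 knockdown line; nearly all actives have a fitted effect of over 55% in size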
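Compounds were tested in concentration-response format on HT-1080-NT cells for 48 hours at 37 degrees C. Cell viability came from CellTiter-Glo luminescence; curves were classified by r2, response magnitude and activity.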
TDP1 cell CPT – DT40-hTDP1 cell growth loss with CPT; 420,000 compounds, 12% hits; chicken DT40 Tdp1-/-;hTDP1 cells + 20 nM CPT, ATP luminescence, 48 h; Potency, µM (doses to about 46.2 µM), most hits filed as inhibitors; further: nearly all actives have a fitted effect of over 55% in size
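Chicken DT40 Tdp1-/- cells stably complemented with human TDP1 were seeded at 400 cells/well in medium containing 20 nM camptothecin, exposed to pin-transferred compounds, and grown at 37 °C for at least 48 hr. Viability was read as ATP luminescence.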
HT1080 IDH1KD tx – kills HT-1080 cells with IDH1 knockdown | HT-1080 IDH1 knockdown viability, ATP luminescence, 48 h | Potency, µM (series often up to 46.1 µM), actives largely listed as cytotoxic | 360,000 compounds, 2% hits | AID 686971
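IDH1KD HT-1080 cells, 750/well, RPMI + 5% FBS; compound pinned after 2 h settling; 48 h, 37 °C; CellTiter-Glo luminescence; % activity normalised to DMSO and no-cell wells; curves fitted, classed by r2 and efficacy.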
Hits are given with their value; - = inactive; ? = inconclusive; . = not tested or not shown; ! = not active in a repeat; [ ] = dose if it differs, or a comment. An excerpt weighted towards active compounds, which were near 19% of everything screened. Unless noted, the call rests on the fitted dose curve; in most records, active means well fitted curve in the direction sought with a large enough effect; inconclusive means small, poorly fitted or top-dose-only effect, or another doubt; inactive means no such curve, though single readings can be large; an effect the other way counts as inactive or inconclusive.

SMILES	IL1B secr inh	TDP1 cell noCPT	HT1080NT lethal	TDP1 cell CPT	HT1080 IDH1KD tx
CC(C)c1ccc2[nH]c(O)c(N=NC(=O)c3cccc(S(=O)(=O)Nc4ccc(Cl)cc4)c3)c2c1	-	10.3µM	?	11.6µM	-
NC(=O)c1ccc(OCCC(O)N2CC=C(c3ccc(F)cc3)CC2)cc1 (centres undefined)	-	?	-	-	-
COC(=O)C1=C(c2ccc(F)cc2OCc2ccccc2)C[C@@H]2CC[C@H]1N2C(=O)NC(C)C	-	20.6µM	-	?	-
O=c1[nH]c2ccccc2n1C1CCN(C(CCc2ccccc2)c2nnnn2-c2ccc3c(c2)OCCO3)CC1 (centres undefined)	?	2.9µM	13µM	3.7µM	15µM
CC(=NCCc1c[nH]c2ccccc12)c1c(O)n(Cc2ccccc2)c(=O)[nH]c1=O	?	8.2µM	-	7.31µM	?
O=C1NC(=O)N(c2ccc(Cl)cc2)C(=O)/C1=C/c1coc2ccc(O)cc2c1=O	?	15µM	-	15µM	-
Cc1ccc2c(c1)CC1(CN2C)C(=O)NC(=O)N(c2cc(C)ccc2C)C1=O (centres undefined)	-	-	-	-	-
Cc1cccc(Cc2cnc[nH]2)c1C	.	-	.	-	.
Fc1ccc(CCNCc2ccc(Br)cc2)cc1	-68	?	-	?	-
COc1ccc(C(=O)NCCn2cc(SC(C)c3ccccc3)c3ccccc32)cc1OC (centres undefined)	.	12µM	.	16µM	.
C[C@H]1COC(=O)[C@@H](Cc2ccc(F)cc2)CC/C=C/C[C@@H](CC(=O)N(CCO)Cc2ccccc2)C(=O)N1	-	23µM	-	13µM	-
CCC(c1nnnn1-c1ccc(OC)cc1)N1CCC(n2c(=O)[nH]c3ccccc32)CC1 (centres undefined)	-	?	-	?	-
CN(CC(=O)Nc1ccccc1-c1ccccc1)C1CCCCC1	-	?	?	23µM	-
C=C(C)[C@@H]1C2C(=O)O[C@H]1[C@H]1OC(=O)[C@@]34OC3C[C@]2(O)[C@@]14C (some centres undefined)	-	?	?	?	-
CCc1ccc(NC(=O)c2ccc3oc(=O)n(Cc4ccccc4)c3c2)cc1	.	18.4µM	.	?	.
Cc1c(C(=O)N2CCC3(CC2)OCCO3)oc2ccccc12	-	-	-	-	-
CCc1nnc(NS(=O)(=O)c2ccc(N=Cc3c(O)n(-c4ccc(Cl)cc4)c(=O)[nH]c3=O)cc2)s1	-	?	-	?	?
COC(=O)C1=C(c2cccc(OCc3ccccc3)c2)C[C@@H]2CC[C@H]1N2C(=O)NCCN1CCOCC1	-	?	-	16.4µM	?
C=CCN=c1sc(C(=O)OC)cc(=O)n1CC=C	-	-	-	15µM	?
CCCCNC(=O)c1cc(-c2cccnc2)nc2ccc(S(=O)(=O)NCCCC)cc12	.	?	.	21µM	.
COC(=O)C1=C(c2ccc(F)cc2OCc2ccccc2)C[C@@H]2CC[C@H]1N2C(=O)NCc1cccc(C(F)(F)F)c1	-59	18µM	-	?	-
CCCCCSc1cc(OC)c(CCNC)cc1OC	-	16µM	?	16µM	21µM
COc1ccc(C(=O)O)cc1OC	-	-	-	-	-
COC(=O)C1(C(=O)OC)C[C@H](c2ccc(OC)cc2)N(Cc2ccccc2OC)[C@@H]1c1cccs1	?	21µM	-	16µM	-
OC(CNCCc1c[nH]c2ccccc12)c1ccccc1 (centres undefined)	-57	-	-	-	-
SMILES	IL1B secr inh	TDP1 cell noCPT	HT1080NT lethal	TDP1 cell CPT	HT1080 IDH1KD tx
N#Cc1ncc(N=Cc2ccc(N(CCCl)CCCl)cc2)s1	-	12µM	?	10µM	10µM
CC(C)[C@H](N)C(=O)OCC(CO)OCn1cnc2c(=O)[nH]c(N)nc21 (some centres undefined)	.	10.6µM	.	13.3µM	.
O=C1NC(=O)N(c2ccccc2)C(=O)/C1=C/c1coc2ccc(O)cc2c1=O	-	15µM	-	23µM	?
N#CC(C#N)=Cc1cc(O)c(O)c(O)c1	.	15µM	.	9.4µM	.
Cc1c(C(=O)N2CCC3(CC2)OCCO3)oc2ccc(S(=O)(=O)N3CCOCC3)cc12	-	-	-	-	-
CN(C)CCCCCCN(C)C (tested in a mixture with another compound)	.	-	.	-	.
C[C@]12CCC3C(CC[C@H]4C[C@@H](O)[C@H](O)C[C@]34C)C1CC[C@@H]2O (some centres undefined)	-	-	-	-	-
N/C(=N\[N+](=O)[O-])N1CCN(C(=O)c2ccccn2)CC1	-	-	-	-	-
O=Nc1c(-c2ccccc2)n(O)[n+]([O-])c1-c1ccccc1	-	20.6µM	-	?	-
COC(=O)C1=C(c2ccc(OC)c(OC)c2)C[C@@H]2CC[C@H]1N2C(=O)N1CCC(C)CC1	-	10µM	-	21µM	-
CCCn1ncc(CN2CCCC(C(=O)c3cccc(OC)c3)C2)c1C (centres undefined)	-	-	-	?	-
CCCCc1nc2ccccc2c(=O)n1-c1cccc(OC)c1	.	18µM	.	16µM	.
CN(C)CCCOc1nn(Cc2ccccc2)c2ccccc12	-	23µM	?	?	18µM
O=c1[nH]c(=O)n(C2CCCCC2)c(O)c1/C=C/C=Nc1ccccc1	-	-	-	-	-
COC(=O)C1=C(c2ccc(F)cc2OCc2ccccc2)C[C@@H]2CC[C@H]1N2C(=O)NC1CCCCC1	-	?	-	?	-
CCCNC(=O)N1[C@H]2CC[C@@H]1C(C(=O)OC)=C(c1cc3ccccc3o1)C2	-	16.4µM	-	16.4µM	-
CCCCNC(C)Cc1ccccc1 (centres undefined)	-	-	-	-	-
Cc1ccc(O)c([C@H](CCN(C(C)C)C(C)C)c2ccccc2)c1	-	?	?	20.6µM!	?
COC(=O)C1=C(c2ccc(F)cc2OCc2ccccc2)C[C@@H]2CC[C@H]1N2C(=O)NCCc1ccc(F)cc1	?	21µM	-	?	-
Cc1ccc(NC(=O)C2CCCN2S(=O)(=O)c2ccc3c(c2)CCCC(=O)N3)cc1Cl (centres undefined)	.	?	.	16µM	.
c1ccc2c(c1)Nc1ccccc1S2	-	34µM!	-	5.3µM!	-
Cc1nc(Cl)sc1C(=O)Nc1ccc2ccccc2c1	-	-	-	-	-
